Consider eight compounds from ChEMBL document CHEMBL3988442, “University of Dundee, Small-Polar-MMV Screening Library” (2021).

For some of these results: Results with a measured potency or affinity are listed apart.

Common to all, as to parameters: scale not given: direction of the effect not stated beside the values
In assay [1] the target is Protein translocase subunit SecA (Escherichia coli (strain K12)) (UniProt P10408). Kind of assay: Assay to Identify E. coli SecA ATPase Inhibitors. The assay is classed as functional. The following applies: 30 µM.
The target in assay [2] is T1, Ubiquitin-activating enzyme e1, putative (Leishmania donovani (strain BPK282A1)) (UniProt E9BSI1).
T1 sequence (whole entry): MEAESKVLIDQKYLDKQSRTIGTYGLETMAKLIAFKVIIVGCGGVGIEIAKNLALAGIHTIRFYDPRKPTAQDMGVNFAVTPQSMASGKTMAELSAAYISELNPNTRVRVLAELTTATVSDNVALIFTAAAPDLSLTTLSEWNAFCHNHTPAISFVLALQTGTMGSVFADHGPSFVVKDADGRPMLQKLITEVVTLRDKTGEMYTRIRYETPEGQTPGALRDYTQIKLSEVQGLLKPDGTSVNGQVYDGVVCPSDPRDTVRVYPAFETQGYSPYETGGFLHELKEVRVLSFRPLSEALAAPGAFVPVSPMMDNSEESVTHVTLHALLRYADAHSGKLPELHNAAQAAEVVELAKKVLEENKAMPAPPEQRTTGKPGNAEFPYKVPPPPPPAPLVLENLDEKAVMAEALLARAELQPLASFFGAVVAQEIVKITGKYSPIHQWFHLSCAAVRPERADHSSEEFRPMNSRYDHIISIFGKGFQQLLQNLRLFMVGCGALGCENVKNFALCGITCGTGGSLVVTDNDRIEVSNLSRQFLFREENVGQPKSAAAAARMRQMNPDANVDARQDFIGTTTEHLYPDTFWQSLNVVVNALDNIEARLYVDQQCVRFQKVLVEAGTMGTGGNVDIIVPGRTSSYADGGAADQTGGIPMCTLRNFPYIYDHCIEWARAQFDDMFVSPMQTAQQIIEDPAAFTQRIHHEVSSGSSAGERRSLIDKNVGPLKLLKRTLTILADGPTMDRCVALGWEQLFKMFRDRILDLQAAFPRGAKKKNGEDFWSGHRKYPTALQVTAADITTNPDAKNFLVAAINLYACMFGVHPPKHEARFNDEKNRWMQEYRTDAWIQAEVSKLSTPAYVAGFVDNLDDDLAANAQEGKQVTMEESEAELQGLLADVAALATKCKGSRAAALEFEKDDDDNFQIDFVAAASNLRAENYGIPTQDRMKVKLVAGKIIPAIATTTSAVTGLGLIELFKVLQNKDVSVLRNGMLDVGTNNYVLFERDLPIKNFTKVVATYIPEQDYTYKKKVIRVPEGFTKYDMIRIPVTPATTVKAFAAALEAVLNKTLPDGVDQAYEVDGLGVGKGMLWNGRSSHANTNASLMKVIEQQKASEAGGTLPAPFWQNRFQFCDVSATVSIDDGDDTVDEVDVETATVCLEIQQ
Briefly: Leishmania donovani Ubiquitin Activating Enzyme (LdE1). The assay is classed as functional. The following applies: 30 µM.

For assay [3], the target named is AMP-activated protein kinase, AMPK (Homo sapiens) (UniProt P54646+O43741+P54619+Q9UGJ0+Q9Y478+Q13131+Q9UGI9). Briefly: AMP-dependent Kinase enzyme assay. An in vitro enzyme assay that detects ADP turnover that is directly proportional to AMPK activity. This uses naive AMPK that is activated during the assay with MK-8722. The assay is classed as functional. The note with it: 30 µM.

For assay [4], the target named is Sialic acid-binding Ig-like lectin 9 (Homo sapiens) (UniProt Q9Y336). Briefly: Hs-Siglec9 ALPHAscreen SOP 20170721. The following applies: 10 µM. On the technique in general: In Alpha technology, singlet oxygen from a donor bead excites a nearby acceptor bead.
The next assay has as its system Trypanosoma cruzi. Briefly: Trypanosoma cruzi phosphomannomutase and mannose-1-phosphate guanylyltransferase assay. The assay is classed as functional. The note with it: 10 µM.
Assay [5] has as its target T2, Arginase-2, mitochondrial (Homo sapiens) (UniProt P78540).
T2 sequence (whole entry): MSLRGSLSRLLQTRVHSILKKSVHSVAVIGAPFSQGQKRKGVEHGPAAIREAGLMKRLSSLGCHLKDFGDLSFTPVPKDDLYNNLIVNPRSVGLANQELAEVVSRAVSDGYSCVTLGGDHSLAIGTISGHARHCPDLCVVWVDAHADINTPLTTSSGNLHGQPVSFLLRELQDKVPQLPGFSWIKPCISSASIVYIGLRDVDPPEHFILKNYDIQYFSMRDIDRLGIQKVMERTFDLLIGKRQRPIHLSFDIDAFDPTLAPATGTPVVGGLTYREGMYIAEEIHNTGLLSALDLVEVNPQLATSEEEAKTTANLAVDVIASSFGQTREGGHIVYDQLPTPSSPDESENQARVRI
Briefly: in vitro enzyme assay to detect the production of urea directly proportional to the activity of Arginase II. Also: in the data most compounds retested in dose-response had high values. The assay is classed as functional. The following applies: 33.3 µM.

For assay [6], the target named is T3, Proteasome subunit beta (Trypanosoma cruzi) (UniProt O96673).
T3 sequence (whole entry): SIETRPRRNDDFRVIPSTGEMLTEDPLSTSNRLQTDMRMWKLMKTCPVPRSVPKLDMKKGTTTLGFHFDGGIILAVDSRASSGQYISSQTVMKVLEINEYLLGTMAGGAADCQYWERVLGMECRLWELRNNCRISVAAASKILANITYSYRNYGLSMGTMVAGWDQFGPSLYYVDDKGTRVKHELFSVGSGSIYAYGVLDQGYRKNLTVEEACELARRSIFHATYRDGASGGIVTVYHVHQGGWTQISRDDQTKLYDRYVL
Briefly: Trypanosoma cruzi proteasome chymotrypsin-like activity (TcProtChymo) assay. Also: in the data most compounds retested in dose-response had high values. The assay is classed as functional. The following applies: 9.37 µM.

For the next assay, the species on record is Homo sapiens. Briefly: To identify inhibition of the IFN signalling (Jak-Stat) pathway via expression of an eGFP reporter gene under the control of an IFN-stimulated response element (ISRE) containing MxA promoter. The assay is classed as functional. The note with it: 30 µM. Background: A reporter such as luciferase makes a cellular process visible.
The target in assay [7] is T4, Tyrosyl-tRNA synthetase, putative (Trypanosoma cruzi (strain CL Brener)) (UniProt Q4DSP6).
T4 sequence (whole entry): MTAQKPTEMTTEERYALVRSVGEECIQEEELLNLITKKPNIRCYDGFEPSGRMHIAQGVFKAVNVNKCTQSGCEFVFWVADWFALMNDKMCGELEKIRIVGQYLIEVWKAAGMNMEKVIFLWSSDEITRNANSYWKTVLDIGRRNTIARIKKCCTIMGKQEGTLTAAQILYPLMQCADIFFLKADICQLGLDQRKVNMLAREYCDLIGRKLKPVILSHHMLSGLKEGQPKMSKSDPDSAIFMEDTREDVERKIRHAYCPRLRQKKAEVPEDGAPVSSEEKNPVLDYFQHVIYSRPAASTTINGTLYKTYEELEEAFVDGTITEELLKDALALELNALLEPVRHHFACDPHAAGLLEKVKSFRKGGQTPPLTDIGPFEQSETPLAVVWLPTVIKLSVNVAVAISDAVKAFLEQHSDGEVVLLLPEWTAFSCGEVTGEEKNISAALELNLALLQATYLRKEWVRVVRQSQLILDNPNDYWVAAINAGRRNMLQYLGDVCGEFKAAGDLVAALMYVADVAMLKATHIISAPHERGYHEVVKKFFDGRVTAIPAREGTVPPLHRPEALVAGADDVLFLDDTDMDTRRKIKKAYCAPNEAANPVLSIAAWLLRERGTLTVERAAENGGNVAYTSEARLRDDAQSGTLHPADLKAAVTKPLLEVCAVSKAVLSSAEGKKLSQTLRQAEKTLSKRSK
Kind of assay: Trypanosoma cruzi tyrosyl tRNA synthetase (TcYRS) _High Tyrosine SOP. Also: in the data most compounds retested in dose-response had high values. The assay is classed as functional. The following applies: 30 µM.

In assay [8] the target is T4, Tyrosyl-tRNA synthetase, putative (Trypanosoma cruzi (strain CL Brener)). Kind of assay: Trypanosoma cruzi tyrosyl tRNA synthetase (TcYRS) SOP. The assay is classed as functional. The following applies: 30 µM.
For assay [9], the target named is Chromo domain-containing protein 1 (Saccharomyces cerevisiae (strain ATCC 204508 / S288c) (Baker's yeast)) (UniProt P32657). Briefly: ScCHD-1 Enzyme Inhibition Assay. Also: in the data most compounds retested in dose-response had high values. The assay is classed as functional. The note with it: 30 µM.
Chain of Chromo domain-containing protein 1 (Saccharomyces cerevisiae (strain ATCC 204508 / S288c) (Baker's yeast)) (P32657 whole entry, the tested form may be a part): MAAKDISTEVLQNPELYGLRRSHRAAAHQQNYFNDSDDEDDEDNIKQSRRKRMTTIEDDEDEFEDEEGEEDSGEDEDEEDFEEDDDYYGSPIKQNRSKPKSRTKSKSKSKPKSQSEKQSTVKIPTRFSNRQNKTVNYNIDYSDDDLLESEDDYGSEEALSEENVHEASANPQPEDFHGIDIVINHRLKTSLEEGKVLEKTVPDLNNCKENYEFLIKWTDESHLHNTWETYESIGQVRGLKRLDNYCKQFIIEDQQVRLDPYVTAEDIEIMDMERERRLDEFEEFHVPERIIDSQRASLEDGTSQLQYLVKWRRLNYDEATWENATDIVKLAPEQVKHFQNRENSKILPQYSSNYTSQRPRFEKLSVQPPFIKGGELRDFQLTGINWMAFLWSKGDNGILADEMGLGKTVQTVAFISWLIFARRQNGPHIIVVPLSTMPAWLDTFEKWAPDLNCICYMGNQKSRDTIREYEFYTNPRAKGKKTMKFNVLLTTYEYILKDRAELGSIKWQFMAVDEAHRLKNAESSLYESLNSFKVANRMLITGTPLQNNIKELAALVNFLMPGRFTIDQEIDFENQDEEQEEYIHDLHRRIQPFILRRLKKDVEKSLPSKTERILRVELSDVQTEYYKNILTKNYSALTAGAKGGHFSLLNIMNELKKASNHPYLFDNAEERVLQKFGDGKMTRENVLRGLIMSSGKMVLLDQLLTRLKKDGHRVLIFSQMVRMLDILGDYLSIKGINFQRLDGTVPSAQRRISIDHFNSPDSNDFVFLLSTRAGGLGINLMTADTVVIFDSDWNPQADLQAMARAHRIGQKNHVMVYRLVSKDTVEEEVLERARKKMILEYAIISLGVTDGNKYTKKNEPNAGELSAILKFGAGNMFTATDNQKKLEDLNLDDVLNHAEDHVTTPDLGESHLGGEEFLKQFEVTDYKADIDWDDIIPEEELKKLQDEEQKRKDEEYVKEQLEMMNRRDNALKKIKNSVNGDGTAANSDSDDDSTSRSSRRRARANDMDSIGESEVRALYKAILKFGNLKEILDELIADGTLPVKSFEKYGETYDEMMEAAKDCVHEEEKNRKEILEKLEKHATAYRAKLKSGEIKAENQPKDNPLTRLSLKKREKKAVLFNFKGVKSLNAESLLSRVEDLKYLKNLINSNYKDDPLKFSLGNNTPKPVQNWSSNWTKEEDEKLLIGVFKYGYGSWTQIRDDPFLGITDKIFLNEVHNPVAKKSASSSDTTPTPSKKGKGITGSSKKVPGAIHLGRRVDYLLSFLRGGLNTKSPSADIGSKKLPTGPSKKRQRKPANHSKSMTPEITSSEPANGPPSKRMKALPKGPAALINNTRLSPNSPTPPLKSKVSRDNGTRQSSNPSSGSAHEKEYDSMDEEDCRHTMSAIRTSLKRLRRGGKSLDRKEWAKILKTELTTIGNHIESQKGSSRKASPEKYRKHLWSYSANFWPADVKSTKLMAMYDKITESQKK

Chain of Protein translocase subunit SecA (Escherichia coli (strain K12)) (P10408 whole entry): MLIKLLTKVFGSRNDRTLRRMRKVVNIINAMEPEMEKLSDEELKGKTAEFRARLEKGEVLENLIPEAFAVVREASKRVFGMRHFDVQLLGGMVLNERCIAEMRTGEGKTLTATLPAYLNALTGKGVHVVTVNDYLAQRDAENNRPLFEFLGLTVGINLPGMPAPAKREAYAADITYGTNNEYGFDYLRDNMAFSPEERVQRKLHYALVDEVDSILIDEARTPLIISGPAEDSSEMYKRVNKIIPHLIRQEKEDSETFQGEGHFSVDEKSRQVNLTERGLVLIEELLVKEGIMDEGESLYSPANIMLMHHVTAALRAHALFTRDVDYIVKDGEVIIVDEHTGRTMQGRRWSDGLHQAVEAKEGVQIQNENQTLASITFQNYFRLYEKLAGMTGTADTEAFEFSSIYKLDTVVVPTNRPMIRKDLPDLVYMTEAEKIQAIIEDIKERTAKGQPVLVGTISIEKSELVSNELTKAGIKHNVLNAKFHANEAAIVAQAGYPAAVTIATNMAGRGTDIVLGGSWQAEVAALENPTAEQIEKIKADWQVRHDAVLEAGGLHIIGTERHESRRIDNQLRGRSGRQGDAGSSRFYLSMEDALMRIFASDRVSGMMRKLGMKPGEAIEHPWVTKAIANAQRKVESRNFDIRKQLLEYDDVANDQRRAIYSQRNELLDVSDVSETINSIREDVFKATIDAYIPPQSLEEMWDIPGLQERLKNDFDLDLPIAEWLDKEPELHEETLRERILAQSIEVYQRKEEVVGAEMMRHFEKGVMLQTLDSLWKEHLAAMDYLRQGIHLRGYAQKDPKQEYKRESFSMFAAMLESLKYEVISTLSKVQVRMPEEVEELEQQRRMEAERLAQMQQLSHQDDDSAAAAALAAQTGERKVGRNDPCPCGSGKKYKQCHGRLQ
Chain of Sialic acid-binding Ig-like lectin 9 (Homo sapiens) (Q9Y336 whole entry): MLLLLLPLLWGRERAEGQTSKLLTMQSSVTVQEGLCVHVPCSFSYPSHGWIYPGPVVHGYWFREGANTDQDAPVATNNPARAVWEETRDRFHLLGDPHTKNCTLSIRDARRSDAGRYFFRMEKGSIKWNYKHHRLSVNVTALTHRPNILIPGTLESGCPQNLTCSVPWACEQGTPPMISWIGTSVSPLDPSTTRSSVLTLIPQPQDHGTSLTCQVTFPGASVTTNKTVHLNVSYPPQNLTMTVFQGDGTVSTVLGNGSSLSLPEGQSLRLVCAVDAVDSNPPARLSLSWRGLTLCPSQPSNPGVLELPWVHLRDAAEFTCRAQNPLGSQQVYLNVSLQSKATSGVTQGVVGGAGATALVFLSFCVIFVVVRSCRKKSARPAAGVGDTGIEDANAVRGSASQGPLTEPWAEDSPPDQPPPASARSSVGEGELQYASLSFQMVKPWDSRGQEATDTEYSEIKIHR

`CCOc1ccc(CNCCCn2ccnc2)cc1Br`: the Percent Effect in assay [1] was -0.283%; in assay [2], 12%; in assay [3], -3.14%; in assay [4] it was 3.52%; in the assay on Trypanosoma cruzi, -3.34%; in [5], -6.51%. In addition, the Percent Effect was 12.8% in assay [6]; 9.57% in the assay listed under Homo sapiens; 6.35% in assay [7]; 10.3% in assay [8]; -10.4% in [9].

As to `CC1CN(C(=O)CN(Cc2ccccc2Br)C2CC2)CCO1` (stereo not drawn), the Percent Effect in assay [1] was -1.13%; in assay [2] it was 0%; in [3], 4.5%; in [4], 0.479%; in the assay on Trypanosoma cruzi, 3.82%; in [5] it was -3.16%. For the same compound, the Percent Effect in assay [6] was -4.77%; in the assay listed under Homo sapiens it was 13.8%; in [7] it was 3.81%; in assay [8], 7.06%; in [9] it was -7.55%.

Take `Cc1nc(C2CCCN(C(=O)c3ccc(Cn4cccn4)o3)C2)no1` (stereo not drawn): the Percent Effect in assay [1] is 0.739%; in assay [2] it was -5.2%; in [3], 2.21%; in assay [4] it was 1.09%; in the assay on Trypanosoma cruzi it was -2.43%; in [5], 5.34%. Also, the Percent Effect was -4.9% in [6]; 10.9% in the assay filed under Homo sapiens; 3.88% in [7]; 0% in [8]; 0.66% in assay [9].

As to `Cc1ccc(NC2CCN(C(=O)COc3cccnc3)CC2)nn1`, the Percent Effect in assay [1] was -5.07%; in assay [2], 21.5%; in assay [3] it was -3.6%; in assay [4], -4.99%; with Trypanosoma cruzi, -0.923%; in assay [5], -1.94%. Also, the Percent Effect in [6] was 14.1%; in the assay filed under Homo sapiens it was 12.9%; in [7] it was 4.17%; in assay [8], 15.2%; in assay [9], -15.5%.

Turning to `Cc1cc(C)cc(OCCC(=O)N2CCCC(n3cncn3)C2)c1` (stereo not drawn), the Percent Effect is -0.911% in assay [1]; -8.11% in assay [2]; 0.29% in [3]; 4.17% in [4]; 8.08% in the assay on Trypanosoma cruzi; -5.73% in assay [5]. Besides, the Percent Effect in [6] is -5.21%; in the assay listed under Homo sapiens, 4.81%; in [7], 0%; in [8], 3.66%; in assay [9], 1.95%.

As to `CNc1nc(CNC(=O)Nc2cccc(-c3nnco3)c2)cs1`, the Percent Effect in [1] was -5.07%; in [2] it was 8.11%; in assay [3] it was 1.7%; in assay [4], -1.65%; in the assay with Trypanosoma cruzi, -3.81%; in assay [5], -4.25%. Also, the Percent Effect was 4.13% in [6]; -4.5% in the assay filed under Homo sapiens; 2.97% in assay [7]; 1.22% in assay [8]; 4.29% in assay [9].

`CC(C)OCCN1CCC(N2CCN(C)C2=O)CC1`: the Percent Effect in assay [1] is -8.32%; in assay [2] it was 10.4%; in [3], -1.47%; in assay [4], 4.31%; in the assay on Trypanosoma cruzi, 8.24%; in assay [5] it was -6.05%. Moreover, the Percent Effect in assay [6] is -1.18%; in the assay filed under Homo sapiens, 6.82%; in [7] it was 4.85%; in assay [8] it was 14.6%; in assay [9] it was -9.74%.

On to `CC(C)c1nnc2n1CCN(CCCS(=O)(=O)c1ccccc1)C2`, for which the Percent Effect in assay [1] was -2.39%; in assay [2], 7.79%; in assay [3] it was 4.29%; in assay [4], 7.26%; with Trypanosoma cruzi, 6.18%; in [5], -4.27%. The Percent Effect in assay [6] is 7.94%; in the assay listed under Homo sapiens it was 0.936%; in assay [7], 1.94%; in [8], 14.6%; in [9], -8.88%.
